The source made the active and inactive calls.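 The calls were made as follows: active = blocks over 70% of labeled estradiol binding at 10 µM, or over a set limit at 100 nM; inactive = the rest.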
Target: Estrogen receptor beta (Homo sapiens) (UniProt Q92731)
Assay: displacement of fluorescent estrogen from ERbeta – cell-based, Cos7 ERbeta-GFP, flow cytometry, primary screen (AID 1210);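 also: 0% = DMSO vehicle wells and 100% = complete loss of labeled estradiol signal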
Conditions: fluorescent estrogen binding, stronger effect = higher value
[1] = ligand binding inhibition, at 0.1 µM

Sequence of Estrogen receptor beta (Homo sapiens) (Q92731 whole entry, looked up): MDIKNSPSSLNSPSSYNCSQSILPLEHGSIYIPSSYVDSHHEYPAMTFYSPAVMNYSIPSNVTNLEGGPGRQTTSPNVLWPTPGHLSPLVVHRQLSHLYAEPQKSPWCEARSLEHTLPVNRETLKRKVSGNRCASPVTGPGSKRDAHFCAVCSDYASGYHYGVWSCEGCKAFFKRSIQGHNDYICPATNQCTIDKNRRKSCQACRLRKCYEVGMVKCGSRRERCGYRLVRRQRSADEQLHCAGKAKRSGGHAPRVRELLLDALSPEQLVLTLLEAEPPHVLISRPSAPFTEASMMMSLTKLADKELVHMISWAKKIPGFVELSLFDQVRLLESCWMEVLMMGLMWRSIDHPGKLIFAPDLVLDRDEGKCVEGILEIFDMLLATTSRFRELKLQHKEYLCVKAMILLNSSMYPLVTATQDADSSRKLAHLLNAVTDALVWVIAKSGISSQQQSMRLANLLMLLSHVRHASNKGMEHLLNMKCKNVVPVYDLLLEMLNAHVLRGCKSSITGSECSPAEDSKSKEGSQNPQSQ

Which results are given for `CCOC(=O)C1CCCN(C(=O)c2cc3ncc(Br)cn3n2)C1` (configuration not stated)?
inhibition (at 10 µM): 0% (inactive); inhibition [1]: 26%

How did the inhibition (at 10 µM) turn out when `Cc1ccc(Cn2c(NC(=O)c3ccco3)nc3ccccc32)cc1` was run?
The inhibition was 10% (inactive).

And the inhibition [1]?
Its inhibition is 19%.

For `ON=C1/C(=N\O)CC2(C/C1=N/O)OCCO2`, which inhibition (at 10 µM) is on record?
Its inhibition is 28% (inactive).

And the inhibition [1]?
Its inhibition is 31%.

`Oc1ccc(-c2cn3c(n2)SCC3)cc1` was tested. Which inhibition (at 10 µM) did it give?
The inhibition was 64% (inactive).

What about the inhibition [1] of the same compound?
Its inhibition is 10%.

With `Oc1ccc(-c2csc(-c3c[nH]c4ccccc34)n2)c(O)c1` as the compound, how does the inhibition (at 10 µM) read?
Its inhibition is 81% (active).

What about the inhibition [1] of the same compound?
Its inhibition is 29%.

Which results are given for `O=C(NCCN1CCOCC1)c1cnn2c(-c3ccccc3)cc(-c3ccccc3)nc12`?
inhibition (at 10 µM): 47% (inactive); inhibition [1]: 21%
